HEK cytotox: kills HEK 293 cells; hit rate 6.6% among 94,000; AID 1345083; Potency, µM (top dose mostly 115 µM), without a hit: top-dose activity change, negative = cytotoxicity, hits mostly inhibitors; HEK 293 viability, ATP luminescence (CellTiter-Glo), 48-72 h; also: nearly all actives have a fitted effect of over 60% in size
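ATP-coupled CellTiter-Glo luminescence served as viability read-out, recorded 10 min after reagent addition at room temperature. HEK 293 cells, 250 cells/well, had been incubated with pintool-transferred compound for 48 or 72 hr at 37 degree Celsius.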
3T3 cytotox: NIH 3T3 cell cytotoxicity; hit rate 4.3% among 94,000; Potency, µM (highest dose often 96.7 µM), without a hit: at the highest dose activity change, negative = cytotoxicity, hits mostly inhibitors; AID 1345082; NIH 3T3 viability, CellTiter-Glo ATP luminescence, 48-72 h; also: nearly all actives have a fitted effect of over 55% in size
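Luminescent ATP readout (CellTiter-Glo, 10 min RT) after 48 or 72 hr compound exposure of NIH 3T3 cells seeded at 400 cells/well in 1536-well format; quantitative HTS.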
Luciferase inh: blocks purified firefly luciferase enzyme activity; purified P. pyralis luciferase, luminescence, biochemical; P08659; Potency, µM (doses to about 115 µM), usual class: inhibitors; hit rate 2.5% among 76,000; AID 1347043; also: nearly all actives have a fitted effect of over 65% in size
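Cell-free enzyme assay, 10nM P. pyralis luciferase, luciferin and ATP each at 10uM. Inhibition profiled over a 6-point titration, read as luminescence.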
hNpr1 antagonist: blocks ANP-stimulated signaling of human Npr1 receptor; P16066; HEK293 hNpr1 GloSensor cGMP, ANP-stimulated luminescence; Potency, µM (highest dose often 46.3 µM), for the others: at the top dose activity change, negative = inhibition, usual class: inhibitors; hit rate 1.6% among 76,000; calls by dose curve; also: nearly all actives have a fitted effect of over 60% in size
Target sequence (P16066 whole entry, looked up): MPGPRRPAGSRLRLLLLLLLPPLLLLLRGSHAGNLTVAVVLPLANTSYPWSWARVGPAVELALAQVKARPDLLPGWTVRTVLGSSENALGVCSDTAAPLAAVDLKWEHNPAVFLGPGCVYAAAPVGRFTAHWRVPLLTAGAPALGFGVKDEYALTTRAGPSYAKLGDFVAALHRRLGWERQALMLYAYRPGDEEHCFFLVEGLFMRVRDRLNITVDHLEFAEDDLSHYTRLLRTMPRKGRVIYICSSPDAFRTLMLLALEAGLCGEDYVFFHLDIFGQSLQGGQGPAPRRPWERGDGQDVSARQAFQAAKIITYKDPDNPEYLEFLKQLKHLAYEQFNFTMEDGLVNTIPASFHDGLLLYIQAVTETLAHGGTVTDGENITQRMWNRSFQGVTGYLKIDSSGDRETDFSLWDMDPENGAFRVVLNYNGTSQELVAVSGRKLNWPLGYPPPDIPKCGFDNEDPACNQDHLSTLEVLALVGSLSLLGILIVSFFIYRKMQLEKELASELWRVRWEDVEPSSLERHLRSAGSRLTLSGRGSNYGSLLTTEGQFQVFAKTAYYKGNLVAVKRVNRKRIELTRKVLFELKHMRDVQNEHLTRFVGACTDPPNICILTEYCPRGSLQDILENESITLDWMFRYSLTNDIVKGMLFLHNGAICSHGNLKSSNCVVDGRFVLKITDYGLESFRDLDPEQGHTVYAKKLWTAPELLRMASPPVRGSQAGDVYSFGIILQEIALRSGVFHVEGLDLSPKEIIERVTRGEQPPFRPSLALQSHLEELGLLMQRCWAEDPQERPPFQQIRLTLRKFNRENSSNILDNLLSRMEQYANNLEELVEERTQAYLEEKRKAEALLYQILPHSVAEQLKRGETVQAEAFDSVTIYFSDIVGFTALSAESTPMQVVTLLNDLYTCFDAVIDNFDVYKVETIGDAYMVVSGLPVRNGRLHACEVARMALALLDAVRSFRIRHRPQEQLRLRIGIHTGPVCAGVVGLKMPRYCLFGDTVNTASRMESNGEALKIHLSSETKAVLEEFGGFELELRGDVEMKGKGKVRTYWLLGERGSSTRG
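HEK293 cells stably expressing human Npr1 and cGMP GloSensor pGS-40F, loaded 2 h with 2% GloSensor reagent, given compound 30 min at room temperature. Luminescence read before and 20 min after 0.1 nM hNppA.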
* = called active by the depositor; i = inactive; ? = inconclusive; . = no result shown; ! = a repeat was not active; [ ] = another dose, or the depositor's remark. In the library only some 11% were active in any assay of this set; here they are far more common. Unless noted, calls follow the shape of the dose curve; as a rule, active = well fitted curve in the direction sought with a large enough effect; inconclusive = small, poorly fitted or top-dose-only effect, or another doubt; inactive = no such curve, though single readings can be large; an effect the other way counts as inactive or inconclusive. % is scaled to controls: 0 for no effect and ±100 for the full control effect; potency is read from the fitted curve at half-maximal effect.

SMILES	HEK cytotox	3T3 cytotox	Luciferase inh	hNpr1 antagonist
Cc1cc(F)ccc1OC1CN(Cc2ccccc2)C1	?	89µM*	i	0%[70.6 µM]
COCC(=O)NC[C@@H]1C=C(C)[C@H](Cc2nc3ccc(C(=O)OC)cc3[nH]2)C[C@H]1C(C)C	63µM*	100µM*	i	-10%[70.6 µM]
Cc1ccccc1-c1nc(N2CCOCC2)cc2c1CN(Cc1ccccc1)C2=O	50µM*	25µM*	i	-28%[70.6 µM]
Cc1ccc(C(=O)NC2CCN(c3ccnc4ccnn34)C2)cc1 (stereo not drawn)	63µM*	?	.	.
Cc1ccc(C(=O)N2CCC(Cc3nc(-c4cnccn4)no3)CC2)cc1C	-30%	?	i	-7%
COCCN1Cc2ccc(NCC(C)C)nc2C(C)(C(=O)Nc2ccc(OC)cc2)C1 (stereo not drawn)	?	45µM*	?	-10%[70.6 µM]
O=C(Cc1cccc(Cl)c1)N1CCC(C(=O)N2CCC(N3CCCC3=O)CC2)CC1	-6%	-23%	.	.
Cc1nc(-c2cnccn2)n(CC(=O)Nc2ccc3c(c2)OCCO3)c(=O)c1C	9%	-9%	i	-14%
CNC(=O)CCn1ncc2cc(OCc3ccccc3-c3ccccc3OC)ccc21	?	89µM*	40µM*	-15%[70.6 µM]
Fc1ccc(-c2cnc3n2C[C@H](CNCC2CCCCC2)OC3)cc1	?	?	i	-15%[70.6 µM]
Cc1ccc(OCC(=O)N2CCOc3ccc(CN4CCc5ccccc5C4)cc3C2)cc1	?	40µM*	i	-24%
CC(C)Cn1c(=O)c(C(=O)N2CCN(c3ncccn3)CC2)nc2cccnc21	-9%	?	.	.
COc1cc2c(cc1OC)C(CNC(=O)C1CCCC1)N(C(=O)Nc1cccc(C)c1)CC2 (stereo not drawn)	?	-26%	i	1%
CN1CCOc2c(C(=O)NCc3cnn(C)c3)cc(-c3cccnc3)cc21	?	35µM*	i	-15%[70.6 µM]
CC(C)CCN1CC(CN[S+](=O)([O-])c2ccccc2)C2(C1)CN(c1ccccc1)C2 (stereo not drawn)	?	45µM*	i	-17%[70.6 µM]
O=C(NC1CCCCC1)c1nc2cccnc2n(CCc2ccccc2)c1=O	?	-25%	.	.
Cc1cc(NC(=O)c2ccc3c(c2)N(C)C2CCCCN2C3=O)ccc1Cl (stereo not drawn)	?	-24%	25µM*	-1%
CC(C)CCN1CCc2c(sc3ncnc(N4CCOCC4)c23)C1	?	?	i	-1%
COCc1nc2nc(-c3ccccc3)c(-c3ccccc3OC)cc2n1C	?	?	i	?
O=C(C1CCCN1C(=O)c1cccc(-c2ccccn2)c1)N1CCC(c2ccccc2)CC1 (stereo not drawn)	?	-29%	.	.
Cn1ncc2c(C(=O)N3CCN(c4ncccn4)CC3)cc(-c3ccc(Cl)nc3)nc21	?	35µM*!	.	.
O[C@@H]1C[C@@H](c2nc(-c3ccc4c(c3)OCO4)no2)N(Cc2ccccn2)C1	?	-17%[174 µM]	45µM*	-1%[70.6 µM]
Cn1c2c(c3cc(F)ccc31)CN(C(=O)Nc1ccc(Cl)cc1Cl)CC2	?	?	i	-13%
CNC(=O)c1cccc(-c2cnc(Nc3ccc4c(c3)OCCO4)c3c2CCO3)c1	79µM*	?	5.6µM*	?
Cc1ccc(OCc2nc(C3CCCN3C(=O)NC(C)C)no2)cc1 (stereo not drawn)	-30%	-16%	i	-1%
SMILES	HEK cytotox	3T3 cytotox	Luciferase inh	hNpr1 antagonist
C#CCNC(=O)c1cc(-c2ccc(C(F)(F)F)cc2)nc2c1cnn2C	25µM*	?	.	.
O=C(c1ccccc1Br)N1CCN(c2cc(-c3cccs3)[nH]n2)CC1	?	?	i	-25%
COc1cccc(CNC(=O)c2ccc3nnc(-c4cccc(C(F)(F)F)c4)n3c2)c1	45µM*	?	.	.
COc1ccc(OC)c(NC(=O)N2C[C@@H](F)C[C@H]2C(=O)N2CCCCC2)c1	-11%	11µM*	i	4%
CCC1=C(C(=O)OC)C(c2ccc(C)cc2C)N2C(CC(=O)Nc3ccc(OC)cc3)=CSC2=N1 (stereo not drawn)	45µM*	?	i	-24%
COc1ccc(Nc2ccnc(N3CCN(C(=O)c4ccccc4Cl)CC3)n2)cc1	40µM*	?	.	.
CNC(=O)CCn1ncc2cc(OC3CCc4cccc(-c5ccc(F)cc5)c43)ccc21 (stereo not drawn)	63µM*	?	i	-19%[70.6 µM]
Cc1nn(-c2ccccc2)c2c1C(C(C)C)N(C1CCN(C(=O)N3CCOCC3)C1)C2=O (stereo not drawn)	79µM*	?	.	.
CC1=C[C@@H](CNc2ccccn2)[C@H](C(C)C)C[C@H]1Cc1nnc(-c2cncn2C)o1	63µM*	?	i	-14%[70.6 µM]
COc1ccc(-c2cc3c(cn2)CN(Cc2ccccc2)CCN3)cc1OC	?	45µM*	?	-13%[70.6 µM]
COc1ccc(C(=O)N2CCCN(c3nccc(Nc4ccc(C)cc4)n3)C2)cc1	11µM*	?	.	.
OC(c1ccccc1)c1nc(Nc2ccc3c(c2)OCO3)n[nH]1 (stereo not drawn)	-28%[172 µM]	?	i	-23%[70.6 µM]
CCOC(=O)C1CCN(C(=O)c2nc3sccn3c2-c2ccc(F)cc2)CC1	-4%	?	.	.
CC(C)Oc1cccc(-c2n[nH]c3c2CC(=O)N(CCOc2ccccc2)C3)c1	?	?	?	-21%[70.6 µM]
O=C(c1cccc(F)c1)N1CCC2(CC1)N=C(c1ccc(Br)cc1)NO2	?	?	i	?
COC(=O)NC1CCN(c2ccc3nnc(C4CC4)n3n2)CC1	-23%[172 µM]	-20%[138 µM]	.	.
Cc1cc(C)cc(CCC(=O)N2CCN(c3ccc(C#N)cn3)CC2)c1	?	?	i	1%
Cc1oc(-c2cccc(Cl)c2)nc1CN1CCOCC1	-8%	-3%	i	4%
NCCCC(=O)N1Cc2ccccc2CC2(CCCN(CC3CCOCC3)C2)C1 (stereo not drawn)	-22%	?	.	.
O=C1Cc2c(-c3ccc(N4CCOCC4)cc3)n[nH]c2CN1CCc1ccncc1	-18%[172 µM]	79µM*	?	-10%[70.6 µM]
CN(C)C[C@@H]1CN(Cc2ccccc2)C[C@H]1NC(=O)c1cccs1	?	-28%	.	.
CCCNC(=O)N1CCCC1c1nc(CCOCC2CCOCC2)no1 (stereo not drawn)	i	-3%	.	.
CNC(=O)c1cccnc1N1CCOC(c2ccc3cc(OC)ccc3c2)C1 (stereo not drawn)	?	-23%	?	-4%
